The campaign covered roughly 5,500 compounds. About 2,000 (36%) were called active. Inconclusive results (about 18%) are left out. Cut-off read from the data, not from the text of the source: active = normalized growth mostly below about 0.91 (no sharp cut-off); inconclusive = no clear call, values can overlap the other calls; inactive = mostly above about 0.92. This is one part of the list.
Assay: chemical genetic growth profiling, strain panel (AID 1159580);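 note: tested at 20 µM; growth read once vehicle control cultures reached saturation at 30 °C; 1 = growth at the plate median or of vehicle wells; lower values mean less growth of the strain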
Settings: S. cerevisiae deletion strains, growth OD
[1] = locus YAL013W, strain DEP1, active compounds read low
[2] = locus YGR078C, strain PAC10, active compounds read low
[3] = locus YJR075W, strain HOC1, active compounds read low
[4] = locus YMR307W, strain GAS1, active compounds read low

Measured: normalized growth

CN1C[C@@H](CS(=O)(=O)N(C)C)C[C@@H]2c3cccc4c3c(cn4C)C[C@H]21
inactive: [1] 1 | locus YAL040C, strain CLN3, active compounds read low 1.01 | locus YCL061C, strain MRC1 (second series), active compounds read low 1 | locus YDR363W, strain ESC2, active compounds read low 1.01 | locus YER002W, strain NOP16, active compounds read low 1.01 | [2] 1.01 | [3] 1 | [4] 1.03 | locus YNL175C, strain NOP13, active compounds read low 1.01 | locus YNL197C, strain WHI3, active compounds read low 1.02 | locus YNL224C, strain SQS1, active compounds read low 1.01 | locus YOR083W, strain WHI5 (second series), active compounds read low 1.03

Cc1c(C)c(C)c(CO)c(C)c1C
inactive: [1] 0.988 | locus YBR229C, strain ROT2, active compounds read low 1.01 | locus YDL101C, strain DUN1, active compounds read low 1.01 | locus YDR150W, strain NUM1, active compounds read low 0.981 | locus YEL061C, strain CIN8, active compounds read low 0.996 | [2] 0.998 | locus YHR030C, strain SLT2, active compounds read low 1.06 | locus YHR087W, strain rtc3, active compounds read low 1.01 | locus YJL187C, strain SWE1, active compounds read low 1 | locus YJR043C, strain POL32, active compounds read low 1 | [3] 1.04 | locus YLR039C, strain RIC1, active compounds read low 0.98 | locus YLR058C, strain SHM2 (second series), active compounds read low 1.02 | locus YLR085C, strain ARP6, active compounds read low 1.06 | locus YLR262C, strain YPT6, active compounds read low 0.955 | locus YML094W, strain GIM5, active compounds read low 0.996 | locus YMR219W, strain ESC1, active compounds read low 1.01 | locus YMR263W, strain SAP30, active compounds read low 0.993 | [4] 1.03 | locus YNL153C, strain GIM3, active compounds read low 0.97 | locus YNL298W, strain CLA4 (second series), active compounds read low 1.04 | locus YNL322C, strain KRE1, active compounds read low 1.01 | locus YNR030W, strain Alg12, active compounds read low 1 | locus YPL055C, strain LGE1, active compounds read low 0.997 | locus YPL241C, strain CIN2, active compounds read low 0.989 | locus YPR135W, strain CTF4, active compounds read low 1
